# Measured values taken from PubChem BioAssay AID652104 (National Center for Advancing Translational Sciences (NCATS), 2013).
# The whole screen tested about 410,000 compounds, of which about 7,200 (1.8%) were called active. Another 7% or so got no clear call; they are omitted. The call rests on the fitted dose curve; in most records, active means well fitted activation curve with a large enough effect; inconclusive means small, poorly fitted or top-dose-only effect, or another doubt; inactive means no such curve, though single readings can be large or run the other way. Only a selection was taken, and actives are over-represented in it overall.
# Assay: qHTS of TDP-43 Inhibitors; further: nearly all actives have a fitted effect of over 50% in size; on growth rescue (activation): % of control where 0% means no effect
# Conditions: TDP-43 expressing yeast growth rescue, BacTiter-Glo, 24 h; series mostly up to 46.1 µM; growth rescue (activation): at the top concentration
# Method in brief: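 Cell-based yeast growth screen: TDP-43 expression induced in galactose, inoculum OD600=0.02 after raffinose pregrowth to mid-log. Read-out BacTiter-Glo luminescence at 24 hr, 30 deg C; inhibition of toxicity seen as signal increase.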
# Potency means the concentration at half of the fitted maximal effect.
SMILES,growth rescue (activation),Potency
C=CCNc1nc(N)c([N+](=O)[O-])c(NC2CCCCC2)n1,–,7.08 µM (active)
CCCCN1C(=O)c2[nH]nc(-c3ccccc3O)c2C1c1cccc(OCc2ccccc2)c1 (stereo not given),0% (inactive),–
CC1=C(C(=O)N2CCN(c3cccc(C(F)(F)F)c3)CC2)C2(CCCCC2)OC1=O,7.17% (inactive),–
Cc1ccc(OCC(=O)Nc2ccc(Cl)c(-c3nc4ccccc4[nH]3)c2)cc1C,–,22.4 µM (active)
CC1Cc2ccccc2N1C(=O)CSc1nnc(C2CC2)n1C (stereo not given),1.9% [at 9.22 µM] (inactive),–
CCOc1ccccc1NC(=O)Cn1c(=O)n(Cc2ccccc2)c(=O)c2c(C)c(C(=O)N(C)C)sc21,29.5% (inactive),–
COc1ccc(N2CCN(Cc3nc4c(c(=O)[nH]c(=O)n4C)n3Cc3ccc(Cl)cc3)CC2)cc1,-19.3% (inactive),–
CC(C)Cn1c(C2CC(=O)N(c3ccccc3Cl)C2)nc2ccccc21 (stereo not given),25.5% (inactive),–
CCc1ccccc1NS(=O)(=O)c1ccc2nc(-c3ccccc3)[nH]c2c1,23% (inactive),–
CCc1nnc(SCC(=O)Nc2cc(OC)ccc2OC)nc1CC,31% (inactive),–
CCOc1ccc(CCNC(=O)c2csc3c2CCCCC3)cc1,9.4% (inactive),–
O=C(NCCc1ccccc1)c1ccc2c(c1)N(Cc1ccc(F)cc1)C(=O)c1ccccc1S2(=O)=O,3.53% (inactive),–
CSc1cccc(NC(=S)N(Cc2ccccc2)Cc2ccccn2)c1,–,20 µM (active)
O=C(NCC(c1ccco1)S(=O)(=O)c1cccs1)c1ccc(F)cc1 (stereo not given),25% (inactive),–
Cc1[nH]nc(-c2ccc(OCc3cnn(-c4ccccc4)c3)cc2O)c1Oc1ccc(Cl)cc1,–,inactive
COc1cc(NC(=O)CSc2ccc(-c3cccnc3)nn2)cc(OC)c1,-17.4% (inactive),–
COc1cccc(C(=O)c2sc3nc(-c4ccccc4)cc(C(F)(F)F)c3c2N)c1,19% (inactive),–
COc1ccc(N(CC(=O)N2CCCCCC2)S(=O)(=O)c2ccccc2)cc1,-22.5% (inactive),–
O=C(CSc1nccn1Cc1ccc(Cl)cc1)NCc1ccccc1,9.99% [at 9.22 µM] (inactive),–
O=C1c2ccccc2S(=O)(=O)N1Cc1c(F)cccc1Cl,-8.24% (inactive),–
Cc1cc(OC(=O)c2ccccc2)c([N+](=O)[O-])c(=O)[nH]1,-3.46% (inactive),–
Cc1ccc(C(=O)Nc2ccc(C(=O)O)cc2)cc1S(=O)(=O)Nc1ccccc1,22.9% (inactive),–
CCOc1ccc(/C=C/C(=O)N(CC)CC(=O)NCc2cccs2)cc1OC,0% (inactive),–
COc1cc(C(=O)NC(=S)NCc2ccco2)cc(OC)c1OC,-2.12% (inactive),–
CCCn1c2ccccc2c2cnn(CC(=O)NCC3CCN(Cc4ccc(C)cc4)CC3)c(=O)c21,-16.2% (inactive),–
